Each structure is given as a SMILES string. Inconclusive results are not listed. The source made the active and inactive calls. Unless noted, calls come from the whole dose curve; as a rule, active = well fitted curve in the direction sought with a large enough effect; inconclusive = small, poorly fitted or top-dose-only effect, or another doubt; inactive = no such curve, though single readings can be large; an effect the other way counts as inactive or inconclusive. Residues, ends and D or L forms follow the SMILES beside them.

Test [1] addresses Lysosomal acid glucosylceramidase (Homo sapiens) (UniProt P04062). Kind of test: Glucocerebrosidase-p2 (AID 348; in the data active = potency below about 10 µM; note: potency is the fitted concentration of half-maximal effect). As to conditions: purified GBA, blue fluorogenic substrate, 40 min. In outline:
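Compounds titrated from 0.6 nM upwards against 0.2 nM enzyme in pH 5.9 citric acid/KH2PO4, taurocholate, tween-20; blue fluorogenic substrate 80 uM, 40 min room temperature, stopped and read Ex 365/Em 440 for AC50.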

Test [2] is described as follows: AP1 Signaling Pathway (AID 357; active = well fitted curve in either direction with a large enough effect, not every such curve was filed as active;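 note: ME-180 reporter cells stimulated with EGF at its EC50 level; % is set by controls: 0 for no effect and ±100 for the full control effect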). Conditions: ME-180 AP-1-bla reporter, EGF-induced, beta-lactamase ratio, 5 h; at 7.69 µM (top of the series) unless noted. Put shortly: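 In this screen, ME-180 cells in Opti-MEM with 0.5% dialyzed FBS received EC50 EGF and compound titrations for 5 h. AP-1 reporter beta-lactamase was detected via CCF4 ratio, giving AC50 for positive and negative modulators.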

Test [3] is described as follows: NFAT Signaling Pathway (AID 444; active = well fitted curve in either direction with a large enough effect, not every such curve was filed as active;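 note: carbachol stimulus at about its EC50 of 1 µM final; % is set by controls: 0 for no effect and ±100 for the full control effect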). Conditions: Jurkat NFAT-bla M1, carbachol, beta-lactamase ratio, 5 h; at 7.69 µM (top of the series) unless noted. In outline: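 Read-out: CCF4 FRET ratio (460 nm/530 nm) after 1 h RT dye loading, used for %activity and AC50 from titration series. Cells: Jurkat NFAT-β-lactamase/M1 line, treated with compound plus 1 uM carbachol for 5 h, 37 °C.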

A short description of test [4]: Stat Signaling Pathway (AID 446; active = well fitted curve in either direction with a large enough effect, not every such curve was filed as active;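 note: ME-180 cervical cancer cells given 40 pM IL-6 alongside compound; SIE-controlled beta-lactamase reporter measured as 460/530 nm FRET emission ratio; % is set by controls: 0 for no effect and ±100 for the full control effect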). Conditions: ME-180 (cervical carcinoma) SIE beta-lactamase reporter, IL-6 stimulated, 5 h; at 7.69 µM (top of the series) unless noted. Put shortly:
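ME-180 cells carrying a SIE-driven beta-lactamase reporter are stimulated with 40 pM IL-6 for 5 h at 37C in the presence of compound. The 460/530 nm FRET substrate ratio is read after 2.5 h at RT. Data are normalised to 300 pM IL-6 and to 125 nM JAK inhibitor controls.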

For test [5], the target named is Glucocorticoid receptor (Homo sapiens) (UniProt P04150). Kind of test: GR-EFC Redistribution (AID 451; calls by dose curve; note: potency is the fitted concentration of half-maximal effect). Conditions: CHO-K1 GR-EFC translocation, beta-gal luminescence, 2 h. Put shortly: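 Translocation of GR-ED fusion to nuclear EA restores b-gal, read by luminescence after 1 h room-temperature detection. Engineered CHO-K1 biosensor cells, 1,000/well, exposed 2 h at 37 C to titrations up to 46 uM final.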

Test [6] has as its target Mitogen-activated protein kinase 10 (Mus musculus) (UniProt Q61831). The test is described as follows: JNK3 AlphaScreen Assay (AID 530; active = well fitted curve in either direction with a large enough effect, not every such curve was filed as active;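 note: kinase came from lysate of stimulated human HepG2 cells; signal reports phosphorylation of biotinylated GST-cJun 1-79 at Ser73 with 10 µM ATP; % is set by controls: 0 for no effect and ±100 for the full control effect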). Put shortly:
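Room-temperature AlphaScreen kinase assay; pre-activated HepG2 lysate as JNK3 source, biotin-GST-cJun(1-79) substrate, 10 uM ATP, compound 15 min preincubation.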
For orientation: Bead proximity is the source of the signal in Alpha formats.

Test [7] has as its target 3',5'-cyclic-AMP phosphodiesterase 4B (Homo sapiens) (UniProt Q07343). The test is described as follows: qHTS Assay for Inhibitors of PDE-IV (AID 607; active = well fitted activation curve with a large enough effect in the main read-out, with a control signal flat, not every such curve was filed as active; note: % of control where 0% means no effect). In outline: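 HEK293 ACTOne cells with CNG channel (1000/well), endogenous PDE4; membrane potential dye, compounds up to 22.9 uM final. Fluorescence Ex 535/Em 590; RO 20-1724 (100 uM final) as reference.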
Background: Quantitative high-throughput screening tests each substance at several concentrations.

Test [8] addresses Cytochrome P450 3A4 (Homo sapiens) (UniProt P08684). The test is described as follows: qHTS Assay for Activators of Cytochrome P450 3A4 (AID 885). Note: nearly all actives have a fitted effect of over 65% in size. Put shortly:
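Human CYP3A4 (20 nM) with Luciferin-PPXE at 25 uM (its KM) in 200 mM KPO4; 10 min compound preincubation, then NADPH regeneration and 60 min reaction at RT. Luciferin read by luminescence; normalized to 57 uM ketoconazole full inhibition.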

Test [9] in a line: qHTS Assay for Lipid Storage Modulators (AID 1519; calls by dose curve). Conditions: Drosophila S3 cells, BODIPY lipid droplet/cell ratio, laser cytometry, cells loaded with oleic acid; for activity change, negative = inhibition: at 57.5 µM (top of the series). Put shortly: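 Cells seeded at 5,000 per well were treated with compounds over a concentration series and loaded with oleic acid (400 uM, as added). Lipid droplet fluorescence (488 nm excitation, 500-530 nm channel) was read by laser-scanning cytometry and normalized to 20 uM Triacsin C.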

Test [10] can be described thus: Counterscreen qHTS for small molecule stabilizers of the endoplasmic reticulum resident proteome: GLuc-NoTag assay (AID 1508627).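 Note: SH-SY5Y cells given compound then 100 nM thapsigargin to empty ER calcium; 0% = thapsigargin alone and -100% = DMSO vehicle control.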 Put shortly: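 Luminescence of Gaussia luciferase secreted into the medium (coelenterazine, 0.07x final, unlysed cells) was the read-out. Human SH-SY5Y neuroblastoma cells constitutively secreting untagged GLuc received compound for 19 h, then 100 nM thapsigargin for 4 h.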

Test [11] can be described thus: Confirmatory qHTS for small molecule stabilizers of the endoplasmic reticulum resident proteome: Secreted ER Calcium Modulated Protein (SERCaMP) assay (AID 1508628). Note: nearly all actives have a fitted effect of over 40% in size. Note: potency is the fitted concentration of half-maximal effect. Put shortly: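 We seeded SH-SY5Y-GLuc-SERCaMP cells, added compounds (three concentrations in the primary run, eleven up to 76.6 uM in confirmation), incubated 16 h, depleted ER calcium with thapsigargin, and read luciferase 4 h later.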

Test [12] in a line: Cell Viability qHTS for small molecule stabilizers of the endoplasmic reticulum resident proteome (AID 1508629). Conditions: cell viability counter-screen, 100 nM thapsigargin for final 4 h.
The target in test [13] is Cytochrome P450 1A2 (Homo sapiens) (UniProt P05177). Kind of test: p450-cyp1a2 (AID 410; calls by dose curve; note: potency is the fitted concentration of half-maximal effect). Put shortly:
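Human CYP1A2 (20nM) demethylated Luciferin-ME at its Km (100uM) in 100mM KPO4. After 10 min compound preincubation, NADPH regeneration ran the reaction 60 min at room temperature. Luciferin was read by luminescence, normalized to 57 uM furafylline.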

For test [14], the target named is Cytochrome P450 2C19 (Homo sapiens) (UniProt P33261). The test is described as follows: qHTS Assay for Inhibitors and Substrates of Cytochrome P450 2C19 (AID 899). Note: % is set by controls: 0 for no effect and ±100 for the full control effect; nearly all actives have a fitted effect of over 60% in size. In outline:
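Reactions contain 5nM enzyme, 10uM Luciferin-H EGE (KM) and 50mM KPO4; compound preincubates 10 min at 37C, NADPH regeneration starts turnover for 60 min. Luminescence after detection reagent gives activity.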

Test [15] concerns the target Dual specificity protein kinase CLK4 (Homo sapiens) (UniProt Q9HAZ1). The test is described as follows: qHTS Assay for Inhibitors of CDC-like Kinase 4 (Kinase-Glo Assay) (AID 1770). Note: % is set by controls: 0 for no effect and ±100 for the full control effect; nearly all actives have a fitted effect of over 65% in size. In outline: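 Clk4 25 nM, RS peptide 100 uM, ATP 1 uM, pH 7.5 Tris, 10 mM MgCl2, 2.5 mM DTT; 4.5 h RT; ATP depletion read by Kinase-Glo luminescence.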
The target is the same in test [16]. The test is described as follows: qHTS Assay for Inhibitors of CDC-like Kinase 4 (ADP-Glo Assay) (AID 1771). Note: % is set by controls: 0 for no effect and ±100 for the full control effect; nearly all actives have a fitted effect of over 70% in size. Put shortly: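 Clk4 (25 nM) was incubated 1 hr at room temperature with 100 uM RS repeat peptide and 1 uM ATP in buffer with 2 mM MgCl2, 0.5 mM EGTA, 2.5 mM DTT. ADP formed was quantified by ADP-Glo luminescence.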
Test [17] has the same target. Kind of test: qHTS Assay for Inhibitors of CDC-like Kinase 4 (ADP-FP Assay) (AID 1795).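 Note: recombinant human CLK4 phosphorylating RS repeat peptide at 1 µM ATP; % is set by controls: 0 for no effect and ±100 for the full control effect; nearly all actives have a fitted effect of over 60% in size.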 Put shortly: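 Kinase activity was followed as ADP output, converted from fluorescence polarization with a calibration curve. Reactions ran one hour at low ATP (1 uM) with RS peptide substrate.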
For test [18], the target named is Ubiquitin carboxyl-terminal hydrolase 1 (Homo sapiens) (UniProt O94782). The test is described as follows: Inhibitors of USP1/UAF1: Pilot qHTS (AID 504865).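 Note: rhodamine fluorescence freed from ubiquitin-rhodamine substrate followed over time; top concentration of the series differs between compounds; % is set by controls: 0 for no effect and ±100 for the full control effect; nearly all actives have a fitted effect of over 35% in size.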 Put shortly: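 Enzyme-free wells gave the negative control, while test wells held 1nM USP1/UAF1 preincubated with compound for 15 min at room temperature. Ub-Rho at 150nM final started the reaction, and fluorescence at 480/540 nm was recorded kinetically.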

Test [19] addresses Glucocorticoid receptor (Homo sapiens) (UniProt P04150). Kind of test: GR-GFP Redistribution (AID 450;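 active = compounds whose dose series gives a full or clear partial fitted curve of increased nuclear translocation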; note: potency is the fitted concentration of half-maximal effect). As to conditions: U2OS GR-GFP nuclear translocation, laser cytometry, 2 h.
Where [20] appears, read: measured here: cell count channel max response.
Where [21] appears, read: measured here: lipid channel max response.

Chain of Cytochrome P450 3A4 (Homo sapiens) (P08684 whole entry, looked up): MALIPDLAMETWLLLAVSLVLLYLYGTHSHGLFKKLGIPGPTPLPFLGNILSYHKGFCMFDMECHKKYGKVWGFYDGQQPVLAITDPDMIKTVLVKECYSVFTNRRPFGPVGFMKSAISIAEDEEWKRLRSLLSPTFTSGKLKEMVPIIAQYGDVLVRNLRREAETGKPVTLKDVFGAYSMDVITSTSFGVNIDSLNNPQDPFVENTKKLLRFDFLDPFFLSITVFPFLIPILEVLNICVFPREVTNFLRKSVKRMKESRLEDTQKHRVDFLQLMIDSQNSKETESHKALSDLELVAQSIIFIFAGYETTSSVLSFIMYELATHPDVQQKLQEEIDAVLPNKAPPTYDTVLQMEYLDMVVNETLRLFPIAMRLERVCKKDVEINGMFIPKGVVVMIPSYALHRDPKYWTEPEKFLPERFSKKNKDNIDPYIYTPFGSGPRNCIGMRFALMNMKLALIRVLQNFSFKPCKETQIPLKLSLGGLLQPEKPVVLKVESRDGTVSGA
Chain of Lysosomal acid glucosylceramidase (Homo sapiens) (P04062 whole entry, looked up): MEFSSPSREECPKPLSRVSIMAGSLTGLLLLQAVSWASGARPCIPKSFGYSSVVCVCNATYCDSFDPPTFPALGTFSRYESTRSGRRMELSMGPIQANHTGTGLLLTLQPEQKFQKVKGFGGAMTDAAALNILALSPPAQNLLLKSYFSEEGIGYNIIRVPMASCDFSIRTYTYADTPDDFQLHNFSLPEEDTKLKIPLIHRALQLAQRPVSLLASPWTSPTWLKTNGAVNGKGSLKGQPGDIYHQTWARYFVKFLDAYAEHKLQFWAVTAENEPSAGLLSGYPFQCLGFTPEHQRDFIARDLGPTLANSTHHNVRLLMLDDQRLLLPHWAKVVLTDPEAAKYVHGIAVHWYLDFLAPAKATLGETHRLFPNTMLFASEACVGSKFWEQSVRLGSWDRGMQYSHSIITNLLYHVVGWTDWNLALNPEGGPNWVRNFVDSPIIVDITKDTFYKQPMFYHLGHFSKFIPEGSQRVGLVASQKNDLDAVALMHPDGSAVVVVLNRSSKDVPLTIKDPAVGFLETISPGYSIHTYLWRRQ
Chain of Glucocorticoid receptor (Homo sapiens) (P04150 whole entry, looked up, the tested form may be a part): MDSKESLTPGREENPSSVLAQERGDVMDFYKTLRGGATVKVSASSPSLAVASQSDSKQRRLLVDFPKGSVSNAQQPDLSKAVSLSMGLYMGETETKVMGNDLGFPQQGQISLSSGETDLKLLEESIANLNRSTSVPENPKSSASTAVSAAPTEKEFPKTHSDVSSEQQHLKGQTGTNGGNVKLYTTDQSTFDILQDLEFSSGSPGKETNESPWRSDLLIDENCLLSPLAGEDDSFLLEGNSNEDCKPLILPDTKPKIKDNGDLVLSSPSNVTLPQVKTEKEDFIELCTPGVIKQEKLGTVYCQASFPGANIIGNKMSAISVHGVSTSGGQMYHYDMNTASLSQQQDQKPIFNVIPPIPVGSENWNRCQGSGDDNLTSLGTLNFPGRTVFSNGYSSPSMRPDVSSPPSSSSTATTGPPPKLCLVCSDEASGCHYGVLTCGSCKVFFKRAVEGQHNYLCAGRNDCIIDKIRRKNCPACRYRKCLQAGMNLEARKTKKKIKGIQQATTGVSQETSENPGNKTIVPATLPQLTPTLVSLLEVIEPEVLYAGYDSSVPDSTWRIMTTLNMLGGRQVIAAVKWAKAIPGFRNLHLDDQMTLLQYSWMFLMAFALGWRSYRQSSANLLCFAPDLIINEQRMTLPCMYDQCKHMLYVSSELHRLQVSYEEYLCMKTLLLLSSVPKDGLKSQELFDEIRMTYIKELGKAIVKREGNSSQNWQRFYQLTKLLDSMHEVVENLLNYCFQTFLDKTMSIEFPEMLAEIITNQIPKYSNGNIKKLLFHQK
Chain of 3',5'-cyclic-AMP phosphodiesterase 4B (Homo sapiens) (Q07343 whole entry, looked up): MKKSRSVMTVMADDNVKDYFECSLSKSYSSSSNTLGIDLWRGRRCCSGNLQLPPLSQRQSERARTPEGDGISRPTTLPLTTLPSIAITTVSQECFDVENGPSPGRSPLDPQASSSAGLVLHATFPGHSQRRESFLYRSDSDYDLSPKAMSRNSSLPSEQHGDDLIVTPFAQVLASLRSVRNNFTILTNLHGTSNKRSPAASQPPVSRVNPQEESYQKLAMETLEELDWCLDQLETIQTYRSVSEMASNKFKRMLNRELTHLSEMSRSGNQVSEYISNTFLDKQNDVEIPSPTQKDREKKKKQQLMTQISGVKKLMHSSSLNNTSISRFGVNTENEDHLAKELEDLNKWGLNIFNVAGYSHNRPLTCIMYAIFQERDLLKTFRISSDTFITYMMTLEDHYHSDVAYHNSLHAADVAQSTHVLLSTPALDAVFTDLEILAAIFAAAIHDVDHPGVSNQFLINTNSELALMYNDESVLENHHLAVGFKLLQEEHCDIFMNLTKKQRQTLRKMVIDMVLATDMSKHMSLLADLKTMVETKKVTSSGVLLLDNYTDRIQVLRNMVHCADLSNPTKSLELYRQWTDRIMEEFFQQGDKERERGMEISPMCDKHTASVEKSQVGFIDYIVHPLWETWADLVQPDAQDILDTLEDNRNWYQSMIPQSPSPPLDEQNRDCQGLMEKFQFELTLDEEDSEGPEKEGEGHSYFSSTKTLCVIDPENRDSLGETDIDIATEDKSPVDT
Chain of Dual specificity protein kinase CLK4 (Homo sapiens) (Q9HAZ1 whole entry, looked up): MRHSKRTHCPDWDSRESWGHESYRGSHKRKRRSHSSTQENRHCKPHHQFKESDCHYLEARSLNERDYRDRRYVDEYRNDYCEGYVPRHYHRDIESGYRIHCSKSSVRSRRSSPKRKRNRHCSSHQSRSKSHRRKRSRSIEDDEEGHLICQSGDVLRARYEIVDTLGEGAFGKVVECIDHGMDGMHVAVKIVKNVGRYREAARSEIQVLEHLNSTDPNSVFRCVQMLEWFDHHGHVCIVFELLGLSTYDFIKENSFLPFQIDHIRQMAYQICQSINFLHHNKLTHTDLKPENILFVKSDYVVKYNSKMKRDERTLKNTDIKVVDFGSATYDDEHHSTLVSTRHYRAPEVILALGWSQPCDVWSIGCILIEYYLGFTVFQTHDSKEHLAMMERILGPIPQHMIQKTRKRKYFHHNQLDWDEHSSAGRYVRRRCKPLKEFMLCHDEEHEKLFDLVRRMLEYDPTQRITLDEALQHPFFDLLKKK
Chain of Cytochrome P450 1A2 (Homo sapiens) (P05177 whole entry, looked up): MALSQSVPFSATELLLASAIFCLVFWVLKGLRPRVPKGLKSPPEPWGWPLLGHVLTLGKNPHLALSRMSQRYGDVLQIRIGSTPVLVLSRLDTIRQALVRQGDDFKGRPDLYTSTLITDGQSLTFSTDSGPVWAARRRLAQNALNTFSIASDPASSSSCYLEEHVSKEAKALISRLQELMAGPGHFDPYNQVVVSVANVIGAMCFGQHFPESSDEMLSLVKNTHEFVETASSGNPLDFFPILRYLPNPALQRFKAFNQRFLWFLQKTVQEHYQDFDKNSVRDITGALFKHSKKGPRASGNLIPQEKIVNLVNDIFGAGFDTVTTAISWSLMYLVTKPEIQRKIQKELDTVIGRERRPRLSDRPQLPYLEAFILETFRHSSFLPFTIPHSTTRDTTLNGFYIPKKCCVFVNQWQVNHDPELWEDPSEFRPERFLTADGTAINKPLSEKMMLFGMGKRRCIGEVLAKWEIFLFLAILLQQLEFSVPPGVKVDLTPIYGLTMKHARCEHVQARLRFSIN
Chain of Cytochrome P450 2C19 (Homo sapiens) (P33261 whole entry, looked up): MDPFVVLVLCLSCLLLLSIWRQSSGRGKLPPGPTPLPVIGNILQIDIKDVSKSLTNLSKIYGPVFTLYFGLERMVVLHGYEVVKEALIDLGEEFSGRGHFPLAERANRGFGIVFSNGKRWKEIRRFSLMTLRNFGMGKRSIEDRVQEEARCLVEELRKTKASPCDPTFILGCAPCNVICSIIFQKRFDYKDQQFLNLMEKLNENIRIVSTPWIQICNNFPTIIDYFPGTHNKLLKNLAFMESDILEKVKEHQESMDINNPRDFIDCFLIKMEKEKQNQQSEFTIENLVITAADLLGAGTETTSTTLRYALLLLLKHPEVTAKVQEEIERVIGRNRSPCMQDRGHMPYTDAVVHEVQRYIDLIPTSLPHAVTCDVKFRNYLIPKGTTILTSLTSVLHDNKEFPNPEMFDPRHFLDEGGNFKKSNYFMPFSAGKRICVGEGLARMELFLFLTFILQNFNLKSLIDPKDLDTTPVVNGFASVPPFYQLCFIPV
Chain of Ubiquitin carboxyl-terminal hydrolase 1 (Homo sapiens) (O94782 whole entry, looked up): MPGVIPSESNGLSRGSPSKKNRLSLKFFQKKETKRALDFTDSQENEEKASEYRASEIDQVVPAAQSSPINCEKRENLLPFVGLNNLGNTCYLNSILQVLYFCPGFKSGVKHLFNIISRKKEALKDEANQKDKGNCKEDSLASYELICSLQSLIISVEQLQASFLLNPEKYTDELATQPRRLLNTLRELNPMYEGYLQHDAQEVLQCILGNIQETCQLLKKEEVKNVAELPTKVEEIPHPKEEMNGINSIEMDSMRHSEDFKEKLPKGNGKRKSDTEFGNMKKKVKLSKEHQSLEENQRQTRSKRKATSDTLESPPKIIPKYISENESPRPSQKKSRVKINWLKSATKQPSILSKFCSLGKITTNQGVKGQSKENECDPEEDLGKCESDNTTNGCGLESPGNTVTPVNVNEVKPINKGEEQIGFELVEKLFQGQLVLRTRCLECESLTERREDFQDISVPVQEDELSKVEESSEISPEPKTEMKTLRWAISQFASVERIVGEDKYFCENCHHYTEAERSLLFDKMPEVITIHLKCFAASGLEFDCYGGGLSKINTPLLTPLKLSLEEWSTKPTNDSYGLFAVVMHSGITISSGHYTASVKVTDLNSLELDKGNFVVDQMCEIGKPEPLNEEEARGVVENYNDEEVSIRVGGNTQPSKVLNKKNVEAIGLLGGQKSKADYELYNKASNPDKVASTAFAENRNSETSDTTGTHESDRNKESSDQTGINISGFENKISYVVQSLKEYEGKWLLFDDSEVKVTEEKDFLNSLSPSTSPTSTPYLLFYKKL

Consider `Cc1nc2cnc(N3CCN(C)CC3)nc2n(Cc2cccs2)c1=O`, for which the Potency is > 11.4 µM (inactive) in [1], > 46 µM (inactive) in test [5] and 39.8 µM (active) in test [11]. The activity change, negative = inhibition was 6.23% (inactive) in [2], -2.27% (inactive) in [3] and 5.56% (inactive) in [9]. Besides, the activity, negative = inhibition in [4] is -2.61% (inactive). Besides, the outcome in test [6] was inactive. Moreover, the Potency entry in [7], in test [8] and in test [10] was “inactive” throughout. For the same molecule, the values for the max response in [9] (setting [20]), in [9] (setting [21]) and in test [12] were 14%, 22.2% and -5.25% (inactive), respectively.

Turning to `O=c1c(-c2ccc(F)cc2)nc2cnc(N3CCNCC3)nc2n1-c1ccccc1`, the Potency is > 11.4 µM (inactive) in [1], 10 µM (active) in [13] and > 46 µM (inactive) in test [5]. The Potency entry in test [7], in test [8], in test [14], in [15], in test [16] and in test [17] was “inactive” throughout. Besides, the Potency entry in [18], in test [10] and in [11] was “inactive” in each case. The activity change, negative = inhibition in [9] was 6.93% (inactive). Also, the max response is 19.9% in test [9] (setting [20]), 25.6% in [9] (setting [21]) and -15.9% (inactive) in test [12].

Regarding `O=c1c(-c2cccs2)nc2cnc(N3CCNCC3)nc2n1-c1ccccc1`, the Potency was > 11.4 µM (inactive) in test [1], 2.51 µM (active) in test [13], > 9.22 µM (inactive) in test [19] and > 46 µM (inactive) in [5]. Also, the outcome in test [6] was inactive. In addition, the Potency entry in test [7], in test [8], in test [10] and in [11] was “inactive” each time. Besides, the max response in test [12] is 6.37% (inactive).

Regarding `CC[C@H](C)[C@H](NC(=O)[C@H](CC(=O)O)NC(=O)[C@H](CC(N)=O)NC(=O)[C@@H](NC(=O)[C@H](CCCNC(=N)N)NC(=O)[C@@H](NC(=O)[C@@H](NC(=O)[C@@H](NC(=O)[C@@H](NC(=O)[C@H](CCCCN)NC(=O)[C@@H](NC(=O)[C@H](CC(C)C)NC(=O)[C@@H](NC(=O)[C@H](CCCCN)NC(=O)[C@@H](NC(=O)[C@H](CC(=O)O)NC(=O)[C@H](CC(=O)O)NC(=O)[C@H](CCC(N)=O)NC(=O)[C@@H](NC(=O)[C@H](CCCCN)NC(=O)[C@H](CCC(N)=O)NC(=O)[C@@H](NC(=O)[C@@H]1CCCN1C(=O)[C@@H](N)C(C)C)[C@@H](C)CC)C(C)C)[C@@H](C)O)[C@@H](C)O)[C@@H](C)CC)[C@@H](C)O)[C@@H](C)CC)C(C)C)[C@@H](C)O)[C@@H](C)CC)C(=O)N[C@@H](CO)C(=O)N[C@@H](Cc1cnc[nH]1)C(=O)N[C@H](C(=O)N[C@@H](CCC(N)=O)C(=O)N[C@@H](CO)C(=O)N[C@H](C(=O)N[C@@H](CO)C(=O)N[C@@H](CO)C(=O)N[C@@H](CCCCN)C(=O)N[C@@H](CCC(N)=O)C(=O)N[C@@H](CCCCN)C(=O)O)C(C)C)[C@@H](C)O` (H-VPIQKVQDDTKTLIKTIVTRINDISHTQSVSSKQK-OH), in [10], the activity change, negative = inhibition is -4.21% [at 9.46 µM] (inactive). Also, the activity change, negative = decrease in test [11] is -1.59% [at 9.4 µM] (inactive). In test [12], the max response is 4.6% (inactive).
